The values below come from PubChem BioAssay AID1851 (National Center for Advancing Translational Sciences (NCATS), 2009).

Several values for one entry are separate records, joined by “and”; a condition that tells them apart may be missing. Equal values may be shown once. In all, about 16,000 compounds went through this assay and about 2,600 (16%) were called active. Roughly 20% stayed inconclusive and do not appear here. Not all results are given here. A number with no mark means an inactive call. Calls follow the shape of the dose curve; as a rule, active = well fitted curve in the direction sought with a large enough effect; inconclusive = small, poorly fitted or top-dose-only effect, or effect the other way; inactive = no such curve, though single readings can be large or run the other way.
% is scaled to controls: 0 for no effect and ±100 for the full control effect.

For the experiment, the target named is Cytochrome P450 2D6 (Homo sapiens) (UniProt P10635). The experiment can be described thus: Cytochrome panel assay with activity outcomes. To be noted: recombinant CYP, pro-luciferin dealkylation, luminescence, p450-cyp2d6; series mostly up to 57.1 µM; activity, negative = inhibition: at the top concentration.
Chain of Cytochrome P450 2D6 (Homo sapiens) (P10635 whole entry, looked up): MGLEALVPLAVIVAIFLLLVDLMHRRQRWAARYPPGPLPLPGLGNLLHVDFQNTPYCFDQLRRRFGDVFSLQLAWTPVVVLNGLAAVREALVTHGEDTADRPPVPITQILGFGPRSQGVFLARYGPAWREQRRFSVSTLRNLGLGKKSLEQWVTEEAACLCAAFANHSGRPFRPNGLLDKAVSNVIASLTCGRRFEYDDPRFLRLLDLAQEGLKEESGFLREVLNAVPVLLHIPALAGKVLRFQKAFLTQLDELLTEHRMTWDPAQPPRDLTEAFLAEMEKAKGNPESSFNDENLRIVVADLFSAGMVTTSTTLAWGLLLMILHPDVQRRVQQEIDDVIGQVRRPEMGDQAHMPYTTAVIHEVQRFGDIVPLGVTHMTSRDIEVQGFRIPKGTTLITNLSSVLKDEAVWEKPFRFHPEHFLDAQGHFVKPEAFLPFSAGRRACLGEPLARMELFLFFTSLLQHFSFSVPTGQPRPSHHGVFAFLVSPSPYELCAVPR
Turning to `COC(=O)c1ccccc1NC(=O)C1CCN(C(=O)c2ccc(OC)cc2)CC1`, the “activity, negative = inhibition” value is -1.54%.

Consider `CCN1C(=O)[C@@H]2[C@H]3C(=CC[C@@H]2C1=O)C1(OCCCO1)[C@H]1O[C@@H]1[C@H]3O`, for which the “activity, negative = inhibition” value is -15.6% [at 11.4 µM]. On the same count and under the same terms, the figure for `CCOc1ccccc1NC(=O)C1=C(C)NC(=O)NC1c1cccc(OC)c1OC` (configuration not stated) is -5.38%. A word on the AC50: it is the concentration at which the activity in the assay is half-maximal. Take `CCc1ccccc1NC(=O)CSc1nc(-c2ccccc2)nn1C(=O)c1cccc([N+](=O)[O-])c1`: the AC50 is 10 µM (active). For `CC(C)(O)C#Cc1ccc(C(=O)NCc2cccs2)s1`, the AC50 is 22.4 µM (active). In the case of `CCn1c(-c2ccc(N(C)C)cc2)nc2ccccc21`, the “activity, negative = inhibition” value was -108%. Same read-out and setting: next, `CC(=O)N(C)c1nnc(-c2cnccn2)s1`: -3.93%; `Cc1ccc(/C(N)=N/OC(=O)Cc2cccs2)cc1`: -28.3%. On the same count and under the same terms, the figure for `CC(=O)N1CCC2(CCN(Cc3nccs3)CC2)CC1` is -17.9%. Still for that read-out and setting: next, `COCCN1C(=O)C(=O)/C(=C(/O)c2cccc(OC)c2)C1c1ccco1` (configuration not stated): 0.167%.

Turning to `CCc1ccc(NC(=O)Cn2nc(C(F)(F)F)c3c2CCC3)cc1`, the “activity, negative = inhibition” value is -27%. As to `N#C/C(=C\Nc1ccccn1)C(=O)C1CC1`, the activity, negative = inhibition is 5.79% [at 11.4 µM]. As to `COc1ccc(CNC(=O)c2csc(Cc3ccc(OC)cc3)n2)cc1`, the “activity, negative = inhibition” value is -26.3%. On the same count and under the same terms, the figure for `COC(=O)c1ccc(C(=O)OC)c(NC(=O)CSCc2ccc(Br)cc2)c1` is -10.2%; for `COc1ccc(CCNC(=O)Cn2c(=O)oc3ccccc32)cc1OC` it is -18.7%; for `COc1ccc(C2/C(=C(/O)c3ccc(Cl)cc3)C(=O)C(=O)N2CCN2CCOCC2)c(OC)c1` (configuration not stated) it is -38.4%. Regarding `CCN1CCCC1CNC(=O)CSCc1nc(-c2ccccc2C)oc1C` (configuration not stated), the AC50 was 8.91 µM (active). Turning to `CCOC(=O)N1CCN(CC(=O)c2ccc3c(c2)CCN3)CC1`, the “activity, negative = inhibition” value was -23.3%. The same measure, in the same setting: next, `CCCCCOc1ccc(NC(=O)C(=O)NCCC2=CCCCC2)cc1`: -1.79%; `COc1ccc(CCn2c(C)cc(C(=O)CSc3nc(N)cc(=O)[nH]3)c2C)cc1`: -25.3%. Still for that read-out and setting: next, `Cc1cccc(CNc2ncncc2-c2ccc(C(=O)N(C)C)cc2)c1`: -9.23%. Same read-out and setting: the figure for `COC(=O)c1c(-c2cc(OC)c(OC)c(OC)c2)c2ccnc(OCc3ncccn3)c2c(=O)n1Cc1ccnc(C)c1` is -3.6%; for `CC(=O)Nc1ccc(-c2cc(C(=O)O)c3cc4ccccc4cc3n2)cc1` it is -6.98% [at 11.4 µM].

Consider `Cc1cc(C)c(-c2noc(C(=O)OC(C)(C)C)c2C(=O)OC(C)(C)C)c(C)c1`, for which the AC50 entry was “inactive”. In the case of `Cc1noc(COc2ccc(OCc3nc(C)no3)cc2)n1`, the “activity, negative = inhibition” value is -22.9%. As to `Cc1cc2cc(C)c3nnc(SCC(=O)NCc4ccc5c(c4)OCO5)n3c2cc1C`, the AC50 is 17.8 µM (active). As to `O=C(O)c1nnsc1COCc1ccccc1`, the activity, negative = inhibition is 7.15% [at 11.4 µM].

Turning to `CC[N+](C)(CC)CCOC(=O)C1c2ccccc2Oc2ccccc21`, the AC50 was 3.98 µM (active).

For the compound `CC(=O)NCCNc1nc(-c2ccc3c(c2)OCO3)nc2ccccc12`, the AC50 is 12.6 µM (active).

In the case of `C[C@H](CN(C)C)C(=O)c1ccccc1C(=O)O`, the activity, negative = inhibition was 9.39% [at 11.4 µM]. On the same count and under the same terms, the figure for `COc1ccc(/C=N/NC(=O)c2cc(-c3ccc(C)cc3C)nc3ccccc23)cc1COC(C)=O` is 1.39%. On the same count and under the same terms, next, `CN(C)C(=O)c1ccc(-c2cncnc2Nc2ccccc2)cc1`: -2.66%.

On to `CCCS(=O)(=O)N1CCCC(C(=O)NCCCOC(C)C)C1` (configuration not stated), for which the “activity, negative = inhibition” value was 32.2%. Consider `CC(C)(C)n1nc(-c2ccc(Cl)cc2)c2c(N)ncnc21`, for which the “activity, negative = inhibition” value was 5.37%.

On to `COc1ccc(N2C(N)=NC(N)=NC2(C)C)cc1`, for which the AC50 was 14.1 µM (active). On to `Nc1ccc(-c2ccc(Nc3cc(S(=O)(=O)O)c(N)c4c3C(=O)c3ccccc3C4=O)cc2)c(S(=O)(=O)O)c1`, for which the activity, negative = inhibition was 6.34% [at 11.4 µM]. On the same count and under the same terms, next, `O=C(N/N=C1/C[C@@H](O)[C@@H](O)[C@@H]2[C@@H]3C(=O)N(Cc4ccccc4)C(=O)[C@H]3CC[C@@H]12)OCc1ccccc1`: 9.46% [at 11.4 µM]. Same read-out and setting: next, `CCOC(=O)CSCC(NC(=O)OC(C)(C)C)C(=O)OCC` (configuration not stated): -9.04%; `O=C(Nc1ccccc1)c1cc(-n2cnnc2)ccc1Cl`: -7.55%.

For `NC(=O)NC(=O)CSc1nnc(-c2ccco2)n1Cc1ccccc1`, the “activity, negative = inhibition” value is -6.49%. The same measure, in the same setting: next, `O=C1NC(c2ccccc2)=NC1(NS(=O)(=O)c1ccccc1)C(F)(F)F` (configuration not stated): 1.41%; `O=C(N[C@@H](c1ccccc1)[C@@H]1C[C@H]1C(=O)O)OCc1ccccc1`: 9.66%. The same measure, in the same setting: next, `Cc1ccc(Oc2nc(-c3ccccc3)ncc2S(C)(=O)=O)cc1`: -12.2%; `O=C(COc1ccc(Cl)cc1)NCCC1=CCCCC1`: -19.8%. Same read-out and setting: next, `Cc1nc2cnc(Oc3ccccc3)nc2n(C)c1=O`: 1.84%. As to `CCCn1nc2cc(C(=O)NCc3ccccc3OC)ccc2c1OCC`, the “activity, negative = inhibition” value is -22.4%. Same read-out and setting: next, `CCCCC(=O)Nc1ccc(C(=O)NNC(=O)CCc2ccccc2)cc1`: 8.04%; `O=C(O)c1cc(=O)[nH]c(SCc2ccccc2)n1`: 4.29% [at 11.4 µM]; `C/C(CCN1CCc2nc(-c3ccccc3)c(-c3ccccc3)cc2C1)=N\O[C@@H](C)c1cn([C@H](CO)Cc2ccccc2)nn1`: -8.59% [at 11.4 µM] and -16.7% [at 11.4 µM].

Turning to `COc1ccccc1CNCC(O)(c1ccc(Cl)cc1)c1ccc(Cl)cc1`, the AC50 is 0.316 µM (active). `CN(C)CCCN1c2ccccc2Sc2ccc3ccccc3c21`: the AC50 was 1.26 µM (active). On to `Cc1ccc(CNC(=O)COC(=O)c2cnccn2)cc1`, for which the “activity, negative = inhibition” value was 0.988%.
